Assay results reported in PubChem BioAssay AID1159580 (chemical genetic matrix, 2015).
Several values for one entry are separate records, joined by “and”; a condition that tells them apart may be missing. Equal entries are not always repeated. Out of some 5,500 compounds screened, about 2,000 (36%) were called active. Not shown: some 18% with an inconclusive outcome. Cut-off read from the data, not from the text of the source: active = normalized growth mostly below about 0.91 (no sharp cut-off); inconclusive = no clear call, values can overlap the other calls; inactive = mostly above about 0.92. The list shows a part of the results.

Assay: chemical genetic growth profiling, strain panel (AID 1159580);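 note: tested at 20 µM; growth read once vehicle control cultures reached saturation at 30 °C; 1 = growth at the plate median or of vehicle wells; lower values mean less growth of the strain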
Conditions: growth OD

Measured: normalized growth

CCC(C(N)=O)c1ccccc1 (configuration not stated)
inactive: S. cerevisiae deletion strains, locus YAL013W, strain DEP1, hits give low values 1.02 | S. cerevisiae deletion strains, locus YBR021W, strain FUR4, hits give low values 1.04 | S. cerevisiae deletion strains, locus YBR229C, strain ROT2, hits give low values 0.999 | S. cerevisiae deletion strains, locus YCL029C, strain bik1, hits give low values 0.992 | S. cerevisiae deletion strains, locus YDL035C, strain GPR1, hits give low values 1.03 | S. cerevisiae deletion strains, locus YDL074C, strain BRE1, hits give low values 1.04 | S. cerevisiae deletion strains, locus YDL101C, strain DUN1, hits give low values 1.01 | S. cerevisiae deletion strains, locus YDL134C, strain PPH21, hits give low values 1 | S. cerevisiae deletion strains, locus YDL185W, strain tfp1, hits give low values 0.997 | S. cerevisiae deletion strains, locus YDL192W, strain arf1, hits give low values 1 | S. cerevisiae deletion strains, locus YDR101C, strain arx1, hits give low values 0.986 | S. cerevisiae deletion strains, locus YDR150W, strain NUM1, hits give low values 1 | S. cerevisiae deletion strains, locus YDR162C, strain NBP2, hits give low values 1.03 | S. cerevisiae deletion strains, locus YDR318W, strain mcm21, hits give low values 0.998 | S. cerevisiae deletion strains, locus YDR388W, hits give low values 0.999 | S. cerevisiae deletion strains, locus YDR502C, strain sam2, hits give low values 1.01 | S. cerevisiae deletion strains, locus YEL061C, strain CIN8, hits give low values 1.02 | S. cerevisiae deletion strains, locus YER110C, hits give low values 0.987 | S. cerevisiae deletion strains, locus YER155C, strain BEM2, hits give low values 0.998 | S. cerevisiae deletion strains, locus YER167W, strain BCK2, hits give low values 1.01 | S. cerevisiae deletion strains, locus YGL078C, strain dbp3, hits give low values 1 | S. cerevisiae deletion strains, locus YGL086W, strain mad1, hits give low values 0.997 | S. cerevisiae deletion strains, locus YGL248W, strain PDE1, hits give low values 1 | S. cerevisiae deletion strains, locus YGR078C, strain PAC10, hits give low values 1.03 | S. cerevisiae deletion strains, locus YGR135W, strain pre9, hits give low values 1 | S. cerevisiae deletion strains, locus YGR229C, strain SMI1, hits give low values 1.01 | S. cerevisiae deletion strains, locus YGR252W, strain gcn5, hits give low values 1.11 | S. cerevisiae deletion strains, locus YHR030C, strain SLT2, hits give low values 1.01 and 0.954 | S. cerevisiae deletion strains, locus YHR079C, strain IRE1 (second series), hits give low values 0.99 | S. cerevisiae deletion strains, locus YHR079C, strain IRE1, hits give low values 0.992 | S. cerevisiae deletion strains, locus YHR094C, strain hxt1, hits give low values 0.982 | S. cerevisiae deletion strains, locus YHR129C, strain ARP1, hits give low values 1 | S. cerevisiae deletion strains, locus YHR200W, strain rpn10, hits give low values 1.01 | S. cerevisiae deletion strains, locus YIL066C, strain RNR3, hits give low values 1.01 | S. cerevisiae deletion strains, locus YIL073C, strain SPO22, hits give low values 0.946 | S. cerevisiae deletion strains, locus YIL125W, strain kgd1, hits give low values 1.01 | S. cerevisiae deletion strains, locus YIR030C, strain dcg1, hits give low values 0.998 | S. cerevisiae deletion strains, locus YJL095W, strain BCK1, hits give low values 1.03 and 0.98 | S. cerevisiae deletion strains, locus YJL134W, strain LCB3, hits give low values 1.01 | S. cerevisiae deletion strains, locus YJL168C, strain set2, hits give low values 0.981 | S. cerevisiae deletion strains, locus YJL187C, strain SWE1 (second series), hits give low values 1.01 | S. cerevisiae deletion strains, locus YJR043C, strain POL32, hits give low values 1.04 | S. cerevisiae deletion strains, locus YJR066W, strain TOR1, hits give low values 0.899 | S. cerevisiae deletion strains, locus YJR075W, strain HOC1, hits give low values 1.01 | S. cerevisiae deletion strains, locus YKL009W, strain mrt4, hits give low values 1.02 | S. cerevisiae deletion strains, locus YKL068W, hits give low values 0.998 | S. cerevisiae deletion strains, locus YKL085W, strain MDH1 (second series), hits give low values 1 | S. cerevisiae deletion strains, locus YKL085W, strain MDH1, hits give low values 1 | S. cerevisiae deletion strains, locus YKL190W, strain CNB1, hits give low values 1.02 | S. cerevisiae deletion strains, locus YKR001C, strain vps1, hits give low values 0.989 | S. cerevisiae deletion strains, locus YLR039C, strain RIC1, hits give low values 1.04 | S. cerevisiae deletion strains, locus YLR058C, strain SHM2, hits give low values 1.01 | S. cerevisiae deletion strains, locus YLR102C, strain apc9, hits give low values 0.983 | S. cerevisiae deletion strains, locus YLR113W, strain HOG1, hits give low values 1.01 | S. cerevisiae deletion strains, locus YLR262C, strain YPT6, hits give low values 1.04 | S. cerevisiae deletion strains, locus YLR268W, strain sec22, hits give low values 1.01 | S. cerevisiae deletion strains, locus YLR330W, strain CHS5, hits give low values 1.01 | S. cerevisiae deletion strains, locus YLR342W, strain FKS1 (second series), hits give low values 1.02 | S. cerevisiae deletion strains, locus YLR371W, strain rom2, hits give low values 0.984 | S. cerevisiae deletion strains, locus YLR418C, strain cdc73, hits give low values 1.06 | S. cerevisiae deletion strains, locus YML016C, strain PPZ1, hits give low values 1.01 | S. cerevisiae deletion strains, locus YML032C, strain rad52, hits give low values 1.01 | S. cerevisiae deletion strains, locus YML124C, strain tub3, hits give low values 0.994 | S. cerevisiae deletion strains, locus YMR078C, strain ctf18, hits give low values 0.996 | S. cerevisiae deletion strains, locus YMR223W, strain ubp8, hits give low values 0.986 | S. cerevisiae deletion strains, locus YMR263W, strain SAP30, hits give low values 1.02 | S. cerevisiae deletion strains, locus YMR307W, strain GAS1, hits give low values 1.1 | S. cerevisiae deletion strains, locus YNL067W, strain RPL9B, hits give low values 1.04 | S. cerevisiae deletion strains, locus YNL128W, strain TEP1, hits give low values 1.02 | S. cerevisiae deletion strains, locus YNL153C, strain GIM3, hits give low values 1.01 | S. cerevisiae deletion strains, locus YNL183C, strain NPR1, hits give low values 0.903 | S. cerevisiae deletion strains, locus YNL233W, strain BNI4, hits give low values 1.01 | S. cerevisiae deletion strains, locus YNL250W, strain rad50, hits give low values 1 | S. cerevisiae deletion strains, locus YNL271C, strain bni1, hits give low values 1 | S. cerevisiae deletion strains, locus YNL298W, strain CLA4, hits give low values 1.01 | S. cerevisiae deletion strains, locus YNL307C, strain MCK1, hits give low values 1.01 | S. cerevisiae deletion strains, locus YNL322C, strain KRE1, hits give low values 1.01 | S. cerevisiae deletion strains, locus YNR052C, strain pop2, hits give low values 0.984 | S. cerevisiae deletion strains, locus YOL006C, strain TOP1, hits give low values 1.06 | S. cerevisiae deletion strains, locus YOL012C, strain htz1 1.05 | S. cerevisiae deletion strains, locus YOL147C, strain pex11, hits give low values 0.988 | S. cerevisiae deletion strains, locus YOR061W, strain CKA2, hits give low values 1.01 | S. cerevisiae deletion strains, locus YOR069W, strain VPS5, hits give low values 1.01 | S. cerevisiae deletion strains, locus YOR136W, strain idh2, hits give low values 1 | S. cerevisiae deletion strains, locus YOR144C, strain elg1, hits give low values 0.997 | S. cerevisiae deletion strains, locus YOR184W, strain ser1, hits give low values 1 | S. cerevisiae deletion strains, locus YOR231W, strain MKK1, hits give low values 0.95 | S. cerevisiae deletion strains, locus YOR316C, strain cot1, hits give low values 0.988 | S. cerevisiae deletion strains, locus YPL055C, strain LGE1, hits give low values 1.05 | S. cerevisiae deletion strains, locus YPL241C, strain CIN2, hits give low values 1.01 | S. cerevisiae deletion strains, locus YPL256C, strain CLN2, hits give low values 0.962 | S. cerevisiae deletion strains, locus YPR119W, strain clb2, hits give low values 0.986 | S. cerevisiae deletion strains, locus YPR141C, strain kar3, hits give low values 1.01 | S. cerevisiae deletion strains, locus YPR163C, strain tif3, hits give low values 0.999 | S. cerevisiae deletion strains, locus YPR167C, strain met16, hits give low values 0.999 | S. cerevisiae deletion strains, strain wtn01, hits give low values 1 | S. cerevisiae strains, strain wild type, hits give low values 1.01
